Laboratory results as given in PubChem BioAssay AID1846 (The Scripps Research Institute Molecular Screening Center, 2009).
Among all 2,300 compounds or so, about 1,500 (65%) were called active. Cut-off read from the data, not from the text of the source: active = inhibition above about 18%; inactive = the rest. So high a share suggests a set chosen from earlier hits. These entries were drawn from the full list.

Molecular target: Heat shock protein HSP 90-alpha (Homo sapiens) (UniProt P07900)
Assay: inhibitors of HSP90 chaperone activity – cell lysate, luminescence, confirmation (AID 1846);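 note: 0% = vehicle wells and 100% = reference inhibitor wells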
Settings: rabbit reticulocyte lysate, luciferase refolding luminescence, 3 h; at 5.9 µM; active compounds read high

Compound	inhibition
O=c1c2ccccc2nc(/C=C/c2ccco2)n1-c1ccccc1O	9.67% (inactive)
COc1cccc(-c2nc3ccc(N4CCN(C)CC4)cc3[nH]2)c1	69.3% (active)
